# According to article PMC7862700, “An all-to-all approach to the identification of sequence-specific readers for epigenetic DNA modifications on cytosine”:
# What was measured:
# Assay in all cases: DAPPL (digital affinity profiling via proximity ligation, sequencing); 10 mM Tris-HCl pH 7.5, 50 mM NaCl, 1 mM DTT, 4% glycerol, room temperature, 30 min; GST-TFs on glutathione beads, 16-mer random dsDNA library, 0.1% formaldehyde crosslink after washing; high values mean tight binding
# Conditions in all cases: protein: recombinant; tags: N-terminal GST; dsDNA, one strand shown
# ETV1 = ETV1 (Homo sapiens, UniProt P50549 1-477)
# ETV1, sequence (P50549 whole entry, the tested form may be a part): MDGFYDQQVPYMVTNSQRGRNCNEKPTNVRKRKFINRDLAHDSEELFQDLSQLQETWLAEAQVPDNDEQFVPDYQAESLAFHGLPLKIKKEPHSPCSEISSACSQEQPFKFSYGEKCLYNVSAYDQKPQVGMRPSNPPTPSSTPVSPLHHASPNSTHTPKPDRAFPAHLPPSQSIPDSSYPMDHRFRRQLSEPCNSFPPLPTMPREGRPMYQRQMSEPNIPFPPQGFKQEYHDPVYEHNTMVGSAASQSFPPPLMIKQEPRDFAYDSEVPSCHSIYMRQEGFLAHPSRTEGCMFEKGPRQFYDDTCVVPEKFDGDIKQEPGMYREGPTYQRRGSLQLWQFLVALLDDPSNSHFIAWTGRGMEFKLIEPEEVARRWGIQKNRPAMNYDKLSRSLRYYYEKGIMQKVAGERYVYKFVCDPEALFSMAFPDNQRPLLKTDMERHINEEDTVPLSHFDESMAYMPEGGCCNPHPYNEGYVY
# Procedure, shortened: (§1)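 GST fusions of human transcription factors were expressed in yeast and captured with glutathione beads. Once given DNA barcodes and pooled alongside a tag-only sample, they were incubated for 30 min at room temperature with 200 nmole of a random double-stranded 16-mer DNA library in Tris/NaCl/DTT/glycerol buffer, then washed, crosslinked (0.1% formaldehyde), proximity-ligated, PCR-amplified and sequenced on an Illumina NextSeq500. The binding signal of each hexamer is its read frequency for a factor divided by its frequency for the tag-only sample.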
# ERF = target: T1, ERF (Homo sapiens, UniProt P50548 1-548)
# T1 sequence: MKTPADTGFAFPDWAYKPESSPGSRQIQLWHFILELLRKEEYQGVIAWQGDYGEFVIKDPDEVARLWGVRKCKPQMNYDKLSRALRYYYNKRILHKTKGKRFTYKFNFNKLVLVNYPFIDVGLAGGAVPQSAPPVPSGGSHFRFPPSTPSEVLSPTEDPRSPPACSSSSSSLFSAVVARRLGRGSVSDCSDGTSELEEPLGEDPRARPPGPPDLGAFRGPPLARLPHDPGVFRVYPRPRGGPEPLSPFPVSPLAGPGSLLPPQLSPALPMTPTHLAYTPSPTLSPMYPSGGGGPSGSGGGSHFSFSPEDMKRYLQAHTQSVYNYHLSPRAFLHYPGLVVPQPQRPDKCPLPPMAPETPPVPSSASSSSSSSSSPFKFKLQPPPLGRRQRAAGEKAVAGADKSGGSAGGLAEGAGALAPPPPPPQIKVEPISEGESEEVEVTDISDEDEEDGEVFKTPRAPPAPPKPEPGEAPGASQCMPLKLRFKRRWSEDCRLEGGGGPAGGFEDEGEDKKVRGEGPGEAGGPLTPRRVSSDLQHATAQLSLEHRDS
# Procedure, shortened: as §1
# ETV3L = target: T2, ETV3L (Homo sapiens, UniProt Q6ZN32 1-361)
# T2 sequence: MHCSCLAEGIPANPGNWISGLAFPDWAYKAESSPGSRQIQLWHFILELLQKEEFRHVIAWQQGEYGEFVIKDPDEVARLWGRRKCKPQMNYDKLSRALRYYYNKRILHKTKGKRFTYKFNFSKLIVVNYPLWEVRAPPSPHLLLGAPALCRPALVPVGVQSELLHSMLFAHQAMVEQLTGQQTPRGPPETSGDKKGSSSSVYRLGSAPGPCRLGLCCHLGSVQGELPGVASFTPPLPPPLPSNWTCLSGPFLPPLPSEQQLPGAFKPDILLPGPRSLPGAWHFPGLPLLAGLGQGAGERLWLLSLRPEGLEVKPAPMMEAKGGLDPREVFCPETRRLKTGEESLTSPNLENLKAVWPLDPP
# Procedure, shortened: as §1
# ETS2 = target: T3, ETS2 (Homo sapiens, UniProt P15036 1-469)
# T3 sequence: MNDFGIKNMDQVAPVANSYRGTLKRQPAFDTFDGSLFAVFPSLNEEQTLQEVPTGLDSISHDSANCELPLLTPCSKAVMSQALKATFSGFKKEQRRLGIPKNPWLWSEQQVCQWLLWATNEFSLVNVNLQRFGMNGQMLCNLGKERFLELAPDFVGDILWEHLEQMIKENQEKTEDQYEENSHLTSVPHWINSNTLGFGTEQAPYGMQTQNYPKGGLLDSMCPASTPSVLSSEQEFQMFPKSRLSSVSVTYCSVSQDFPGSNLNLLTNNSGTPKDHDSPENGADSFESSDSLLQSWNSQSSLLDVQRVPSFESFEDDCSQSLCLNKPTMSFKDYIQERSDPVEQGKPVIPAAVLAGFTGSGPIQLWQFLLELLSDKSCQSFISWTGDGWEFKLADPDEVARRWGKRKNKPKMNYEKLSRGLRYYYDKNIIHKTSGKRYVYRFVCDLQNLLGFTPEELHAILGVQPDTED
# Procedure, shortened: as §1
# SPDEF = target: T4, SPDEF (Homo sapiens, UniProt O95238 1-335)
# T4 sequence: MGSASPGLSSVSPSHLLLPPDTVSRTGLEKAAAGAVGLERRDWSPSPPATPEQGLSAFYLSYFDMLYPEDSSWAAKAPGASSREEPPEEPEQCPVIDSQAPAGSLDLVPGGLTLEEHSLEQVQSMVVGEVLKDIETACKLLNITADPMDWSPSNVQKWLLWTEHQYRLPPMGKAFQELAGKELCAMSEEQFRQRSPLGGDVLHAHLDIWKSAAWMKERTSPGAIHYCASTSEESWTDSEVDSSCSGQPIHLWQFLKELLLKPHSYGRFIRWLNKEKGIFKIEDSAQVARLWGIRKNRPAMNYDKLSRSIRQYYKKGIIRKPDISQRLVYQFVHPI
# Procedure, shortened: as §1
# ETV7 = target: T5, ETV7 (Homo sapiens, UniProt Q9Y603 1-341)
# T5 sequence: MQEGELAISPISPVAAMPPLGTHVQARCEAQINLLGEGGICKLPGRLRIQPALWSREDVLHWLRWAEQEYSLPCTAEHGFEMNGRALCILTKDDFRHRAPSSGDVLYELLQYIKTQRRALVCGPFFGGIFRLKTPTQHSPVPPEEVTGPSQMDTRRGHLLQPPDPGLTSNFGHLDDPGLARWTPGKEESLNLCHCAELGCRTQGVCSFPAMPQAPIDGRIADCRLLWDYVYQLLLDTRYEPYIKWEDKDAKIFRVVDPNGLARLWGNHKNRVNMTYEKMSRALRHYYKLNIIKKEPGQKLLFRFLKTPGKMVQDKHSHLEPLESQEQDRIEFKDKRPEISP
# Procedure, shortened: as §1
# ELF5 = target: T6, ELF5 (Homo sapiens, UniProt Q9UKW6-2 1-255)
# T6 sequence: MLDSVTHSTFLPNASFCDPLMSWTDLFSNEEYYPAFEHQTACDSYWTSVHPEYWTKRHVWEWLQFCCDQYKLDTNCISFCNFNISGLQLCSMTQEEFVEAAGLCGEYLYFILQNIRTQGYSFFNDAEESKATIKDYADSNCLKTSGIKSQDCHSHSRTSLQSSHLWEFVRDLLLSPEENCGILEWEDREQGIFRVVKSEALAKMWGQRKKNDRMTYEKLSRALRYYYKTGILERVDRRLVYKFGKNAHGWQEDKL
# Procedure, shortened: as §1
# ETV3 = target: T7, ETV3 (Homo sapiens, UniProt P41162-2 1-143)
# T7 sequence: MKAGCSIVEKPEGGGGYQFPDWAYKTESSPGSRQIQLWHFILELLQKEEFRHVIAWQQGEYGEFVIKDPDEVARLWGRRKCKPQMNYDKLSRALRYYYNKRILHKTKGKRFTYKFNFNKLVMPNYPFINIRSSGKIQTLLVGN
# Procedure, shortened: as §1
# ETV6 = ETV6 (Homo sapiens, UniProt P41212 1-452)
# ETV6, sequence (P41212 whole entry): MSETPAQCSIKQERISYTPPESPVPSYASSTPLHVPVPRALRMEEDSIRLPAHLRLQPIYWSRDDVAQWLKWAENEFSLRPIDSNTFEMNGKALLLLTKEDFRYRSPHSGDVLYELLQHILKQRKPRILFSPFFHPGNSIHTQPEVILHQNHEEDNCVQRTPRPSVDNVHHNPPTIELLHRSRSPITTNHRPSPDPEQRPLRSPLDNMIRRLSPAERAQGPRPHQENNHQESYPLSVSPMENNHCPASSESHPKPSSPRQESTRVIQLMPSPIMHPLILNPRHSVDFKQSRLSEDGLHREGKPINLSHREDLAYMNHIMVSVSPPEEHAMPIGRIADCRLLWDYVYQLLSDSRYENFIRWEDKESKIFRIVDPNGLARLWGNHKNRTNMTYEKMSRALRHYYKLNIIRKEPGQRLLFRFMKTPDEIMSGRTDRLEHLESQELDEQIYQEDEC
# Procedure, shortened: as §1
sequence,measurement,setting,value
TCTTAC,binding signal,ETV1,"1.32 fold enrichment (6-mer frequency, TF over GST control)"
same,binding signal,ERF,"1.29 fold enrichment (6-mer frequency, TF over GST control)"
same,binding signal,ETV3L,"1.3 fold enrichment (6-mer frequency, TF over GST control)"
same,binding signal,ETS2,"1.21 fold enrichment (6-mer frequency, TF over GST control)"
same,binding signal,SPDEF,"1.36 fold enrichment (6-mer frequency, TF over GST control)"
same,binding signal,ETV7,"1.31 fold enrichment (6-mer frequency, TF over GST control)"
same,binding signal,ELF5,"1.24 fold enrichment (6-mer frequency, TF over GST control)"
same,binding signal,ETV3,"1.27 fold enrichment (6-mer frequency, TF over GST control)"
same,binding signal,ETV6,"1.33 fold enrichment (6-mer frequency, TF over GST control)"
